Screens (PubChem BioAssay)
S1P2 antag: blocks the human S1P2 receptor | O95136 | cell-based S1P2 antagonist assay, inhibition at 5 uM | inhibition, % at 5 µM | actives 0.21% (n = 97,000) | AID 736; in the data active = inhibition above about 45%;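 note: CRE beta-lactamase reporter cells expressing human S1P2 stimulated with S1P; 0% = agonist at EC80 alone and 100% = agonist plus reference antagonist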
S1P2 agonist: agonists of human S1P2 receptor; actives 0.46% (n = 97,000); AID 729; S1P2-expressing cell line, agonist reporter read-out; activation, % at 4.5 µM; in the data active = activation above about 16%;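 note: 0% = vehicle low control and 100% = maximal reference agonist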
GALR2 blocker: blocks the human galanin receptor 2; O43603; actives 0.39% (n = 140,000); inhibition, % at 4 µM; GALR2-expressing cells, antagonist mode;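 note: cells stimulated with galanin 1-16 at roughly its EC80; 0% = agonist challenge control and 100% = basal control without agonist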
GALR2 agonist: activates the human galanin receptor 2; AID 803; GALR2-expressing cells, agonist activation read-out; O43603; activation, % (test concentration not listed); actives 0.48% (n = 140,000); in the data active = activation above about 5%, passing the limit was not always enough;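 note: 0% = vehicle buffer wells and 100% = reference agonist at full effect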
PLAP activator: human PLAP activation. P05187. purified PLAP enzyme, luminescent substrate read-out; hits give high values. activation fold at 20 µM. actives 1.2% (n = 96,000); in the data active = activation fold above about 2
Target sequence (P05187 whole entry, looked up): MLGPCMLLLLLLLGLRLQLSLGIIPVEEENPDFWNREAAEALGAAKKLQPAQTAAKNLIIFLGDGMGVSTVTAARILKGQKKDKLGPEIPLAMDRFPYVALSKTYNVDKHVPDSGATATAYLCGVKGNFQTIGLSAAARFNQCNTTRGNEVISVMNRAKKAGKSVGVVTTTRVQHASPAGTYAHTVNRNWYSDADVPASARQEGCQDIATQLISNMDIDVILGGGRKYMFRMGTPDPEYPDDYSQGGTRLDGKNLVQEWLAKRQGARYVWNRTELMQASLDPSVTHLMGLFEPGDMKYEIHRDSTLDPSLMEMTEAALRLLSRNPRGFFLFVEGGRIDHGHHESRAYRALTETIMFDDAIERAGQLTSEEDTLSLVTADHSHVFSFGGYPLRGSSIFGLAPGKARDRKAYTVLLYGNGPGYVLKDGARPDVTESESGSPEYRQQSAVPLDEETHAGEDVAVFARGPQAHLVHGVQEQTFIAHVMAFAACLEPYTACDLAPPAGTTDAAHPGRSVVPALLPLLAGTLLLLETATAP
GALR2 ag confirm: GALR2 (human) agonism confirmed; shares compounds with GALR2 agonist; GALR2-expressing cells, agonist activation; activation, % at 5.6 µM; actives 10% (n = 460); AID 864; in the data active = activation above about 8.4%;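 note: 0% = buffer-only vehicle wells and 100% = full reference agonist response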
BLA act counter: beta-lactamase activation, GALR2 counterscreen; shares compounds with GALR2 agonist; CHO NFAT-bla reporter, beta-lactamase FRET activation; activation, % at 5.6 µM; actives 10% (n = 460);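 active = activation above the screen-wide mean activation plus 3 SD, cut at about 8% in these data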;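 note: 0% = DMSO with PBS wells and 100% = thapsigargin positive control wells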
GALR2 blk conf: confirmation of human galanin receptor 2 (GALR2) antagonists | shares compounds with GALR2 blocker | GALR2-expressing cells, antagonist mode, inhibition | actives 60% (n = 480) | inhibition, % at 4 µM;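 note: cells stimulated with galanin at about its EC80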
BLA inhib ctr: inhibits beta-lactamase reporter in GALR2 antagonist counterscreen; actives 36% (n = 480); inhibition, % at 4.2 µM; shares compounds with GALR2 blocker; AID 867; CHO NFAT-BLA reporter, beta-lactamase FRET, thapsigargin-stimulated;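 active = inhibition above the mean inhibition across tested compounds plus 3 SD, cut at about 27% in these data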;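 note: 0% = 500 nM thapsigargin stimulated wells and 100% = unstimulated BSA only wells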
* marks the source's active call; other numbers are inactive results; x = no result shown. Only some compounds are listed: those with a hit (about 2% of all), similar ones and a draw of the others. Cut-off read from the data, not from the text of the source, unless noted: active = inhibition above about 27%; inactive = the rest.

SMILES	S1P2 antag	S1P2 agonist	GALR2 blocker	GALR2 agonist	PLAP activator	GALR2 ag confirm	BLA act counter	others
Brc1ccc(-c2ccc(/C=N/Nc3nc4ccccc4[nH]3)o2)cc1	x	x	28.9*	22.8*	x	9.5*	17.5*	GALR2 blk conf=19.1;BLA inhib ctr=13.0
CN(C)CCNC(=O)CNC(=S)N(Cc1ccccc1)Cc1cccnc1	x	x	10.3	-1.5	x	x	x
O=C(Nc1ccncc1)c1ccc2c(c1)C(=O)N(C1CCCCC1)C2=O	-4.6	-3.6	-3.5	35.7*	0.9	-0.8	-2.6
O=C(Nc1ccccc1C(F)(F)F)C1CC(=O)N(c2ccccc2F)C1 (configuration not stated)	-11.0	-1.8	13.1	-0.5	1.2	x	x
Cc1cc2c(cc1C)C(c1ccccc1Br)CC(=O)N2 (configuration not stated)	x	x	-10.0	20.5*	x	-0.4	-3.2
COc1ccc(C(C)=O)cc1CSc1nnc(-c2ccccc2O)n1-c1ccccc1	-7.6	-6.1	0.1	-0.8	1.4	x	x
CC(C)CC(=O)CN1C(=O)C2(OCCO2)c2ccccc21	-3.5	-0.2	-17.4	-0.5	1.2	x	x
CCOC(=O)c1cnn(-c2nc3c(C)cccc3s2)c1C(F)(F)F	-13.5	-0.1	4.5	-2.0	0.9	x	x
Cc1cccc(S(=O)(=O)c2c(N)n(/N=C/c3ccco3)c3nc4ccccc4nc23)c1	14.8	-8.5	0.1	53.8*	1.6	-0.2	-1.1
COc1cc(SC#N)ccc1N=Cc1c(C)[nH]n(-c2ccc(C)c(C)c2)c1=O	x	x	8.0	12.3*	x	4.9	4.3
CC1(C)Cc2c(C#N)c(N3CCCC3)nc(-c3ccco3)c2CO1	-35.6	8.8	-9.1	10.6	1.5	2.1	4.0
O=C(Nc1cccc(C(F)(F)F)c1)c1cc(-c2ccc(F)cc2)on1	5.9	-6.7	1.2	8.6	0.8	0.4	-1.7
Cc1nc(SCC(=O)N(C)Cc2ccco2)c2c(C)c(C)sc2n1	-23.2	2.9	-0.9	11.1	1.8	-0.4	0.2
O=C(O)COc1ccc2c(c1)OCCO2	9.8	0.0	-2.5	-0.1	1.2	x	x
Cc1cccc2cc3c(NC(=O)c4ccccn4)nn(C)c3nc12	-6.3	13.9	16.2	8.4	1.4	3.3	6.9
O=C(Cn1c(COc2ccccc2)nc2ccccc21)Nc1cc(Cl)ccc1Cl	x	x	1.3	10.1*	x	3.7	5.4
CC1=CC(C)(C)N(C(=O)CSc2nnc(N)s2)c2cc(C)c(C)cc21	-14.2	0.4	-9.6	42.7*	1	-0.5	-0.6
Cc1cc(C)nc(/N=C(\N)N2CCCCCC2)n1	x	x	-6.3	17.1*	x	-1.0	-2.6
CCCCN1C(=O)C(O)=C(C(C)=O)C1c1ccccc1 (configuration not stated)	3.0	-4.7	-12.6	172.2*	0.9	-1.3	-3.0
COC(=O)C1=CNC=C(C(=O)OC)C1c1ccccc1Cl	1.1	6.9	1.3	9.4	0.9	1.0	2.7
COc1cc(/C=C/C(=O)OCC(=O)NCC2CCCO2)ccc1OCC#N (configuration not stated)	x	x	-0.5	-1.2	x	x	x
C=C1C(=O)[C@@]23[C@H](O)C[C@@H]4C(C)(C)CC[C@H](O)[C@]4(C)[C@@H]2C[C@H](O)[C@@H]1[C@H]3O	x	x	-6.0	-2.0	x	x	x
CCOc1cccc(-c2nn(-c3ccccc3)cc2/C=C(/C#N)C(=O)NCCCn2ccnc2)c1	x	x	8.0	45.6*	x	35.3*	81.6*
Cc1cc(C)cc(NC(=O)CN2CCCN(S(=O)(=O)c3ccc(Br)s3)CC2)c1	-9.9	-2.5	-6.6	-1.1	1	x	x
CN(NC(=O)C(C)(C)C)c1nc(-c2ccccc2)nnc1C(F)(F)F	-10.9	-5.9	1.6	9.8	1.1	-0.7	-2.7
SMILES	S1P2 antag	S1P2 agonist	GALR2 blocker	GALR2 agonist	PLAP activator	GALR2 ag confirm	BLA act counter	others
CCOC(=O)c1ccc(S(=O)(=O)Nc2ccc3cn[nH]c3c2)cc1	3.3	-8.9	14.4	-1.9	1.2	x	x
NC(CC(=O)OC1CCCCC1)C(=O)OC1CCCCC1 (configuration not stated)	9.1	1.9	-3.4	8.3	1.7	-1.0	-0.7
Cc1noc2nc(-c3cccs3)cc(-c3nnc4n3CCCCC4)c12	x	x	x	x	1.1	x	x
CCCCC(=O)Nc1cccc(NC(=O)c2ccc(Br)o2)c1	11.2	-1.9	5.6	9.0	0.7	-0.6	-1.8
CC1=C/C(=N\OS(=O)(=O)c2ccccc2)C(C)=CC1=O	97.9*	-4.3	63.4*	-3.3	1	x	x	GALR2 blk conf=74.3*;BLA inhib ctr=35.5*
COc1cc2cc(C(c3nnnn3C(C)(C)C)N3CCC(C)CC3)c(=O)[nH]c2cc1OC (configuration not stated)	-25.9	-3.5	-4.8	0.4	1.5	x	x
O=C(Nc1ccccc1OC(F)F)c1ccc(Br)o1	-25.1	-0.5	-4.9	-0.7	1	x	x
N#Cc1c(NC(=O)/C=C/c2ccco2)sc2c1CCCC2	x	x	31.0*	5.9*	x	x	x	GALR2 blk conf=32.3*;BLA inhib ctr=64.3*
Cc1ccc(N(NC(=O)C(O)(c2ccccc2)c2ccccc2)C(=O)CCl)cc1	x	x	48.0*	-2.4	x	x	x	GALR2 blk conf=37.3*;BLA inhib ctr=55.6*
Cc1ccc(OCc2nnc(SCC(=O)NCc3ccco3)n2C)cc1	-11.2	-4.0	-3.7	-1.3	x	x	x
CC1=CC(C)(C)N(C(=O)CSc2nnc(C)s2)c2ccc(C)cc21	-9.7	-1.6	1.9	-0.7	1	x	x
CCCC1=NN(C(=O)Cc2ccc(OC)cc2)C(O)(C(F)(F)F)C1 (configuration not stated)	x	x	-0.4	-0.1	x	x	x
C#CCOCCOCCOCCNc1nc(N2CCOCC2)nc(N2CCN(C(=O)Cn3cc(CC(C)O)nn3)CC2)n1 (configuration not stated)	x	x	1.6	-2.0	x	x	x
COc1ccc(Nc2nc(NCc3ccco3)nc(N/N=C/c3ccc(O)cc3)n2)cc1	x	x	5.1	0.0	x	x	x
COCCNC(=O)CCc1c(C)nc2c(-c3ccc(F)cc3)c(C)nn2c1C	4.0	-2.6	-11.1	42.4*	1.6	0.1	-0.6
CC1=C/C(=N\OS(=O)(=O)c2ccccc2)C(C(C)C)=CC1=O	x	x	47.1*	9.6*	x	11.3*	3.1	GALR2 blk conf=52.5*;BLA inhib ctr=29.2*
O=C(Cn1c(COc2ccccc2)nc2ccccc21)Nc1cc(Cl)cc(Cl)c1	x	x	-6.4	1.9	x	x	x
S=C1NC(c2ccccc2)N2C(=S)NC(c3ccccc3)N12 (configuration not stated)	-14.8	-3.4	-3.7	12.3*	0.9	-0.3	-0.3
CCSc1nnc(-c2cccnc2)n1-c1ccc(C)c(Cl)c1	-6.4	-3.4	-32.2	8.9	1.1	0.0	-0.2
COc1cccc(NC(=O)C2C3C=CC(O3)C2C(=O)NCc2cccnc2)c1 (configuration not stated)	10.0	-4.9	-2.2	-1.3	1	x	x
O=C(NCC(=O)N1CCCC1C(=O)O)OC1CCCCC1 (configuration not stated)	4.5	-5.9	5.2	-2.8	0.9	x	x
Fc1c(F)c(C(F)(F)F)c(F)c(F)c1N/N=C\c1cccs1	5.2	-0.4	1.1	31.4*	0.9	6.7	5.8
O=S(=O)(NCCn1ccc2ccccc21)c1ccccc1	15.1	-5.6	1.0	-1.7	1	x	x
Cc1ccc(NC(=O)CN2CCCN(S(=O)(=O)c3ccc(Br)s3)CC2)cc1	-11.9	-3.0	-2.7	8.5	1.7	0.3	-1.1
